In all, about 91,000 compounds went through this assay and about 310 (0.34%) were called active. Many of the other results were omitted from the sample, so actives are more common in it than they were. Unmarked numbers belong to inactive results. No stated cut-off is given here; in the data, active means inhibition above about 80%; inactive means the rest.

Sequence of Bifunctional epoxide hydrolase 2 (Homo sapiens) (P34913 whole entry, looked up): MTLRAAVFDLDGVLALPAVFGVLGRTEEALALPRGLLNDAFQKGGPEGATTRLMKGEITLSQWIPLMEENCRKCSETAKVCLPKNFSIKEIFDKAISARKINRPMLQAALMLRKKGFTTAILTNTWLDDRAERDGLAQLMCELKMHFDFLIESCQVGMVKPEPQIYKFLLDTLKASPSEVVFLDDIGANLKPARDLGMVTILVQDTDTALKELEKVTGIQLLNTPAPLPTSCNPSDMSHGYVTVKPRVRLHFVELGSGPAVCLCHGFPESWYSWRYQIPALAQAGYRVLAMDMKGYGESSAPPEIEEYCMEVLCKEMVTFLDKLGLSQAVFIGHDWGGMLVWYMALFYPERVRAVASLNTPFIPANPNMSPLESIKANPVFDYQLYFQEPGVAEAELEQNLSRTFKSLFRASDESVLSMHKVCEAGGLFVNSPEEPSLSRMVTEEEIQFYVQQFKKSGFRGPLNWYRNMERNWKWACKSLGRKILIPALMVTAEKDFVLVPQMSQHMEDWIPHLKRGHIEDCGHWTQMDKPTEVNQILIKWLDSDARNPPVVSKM

The assay has as its target Bifunctional epoxide hydrolase 2 (Homo sapiens) (UniProt P34913). The experiment in a line: soluble epoxide hydrolase inhibitors, primary screen, biochemical, human sEH (AID 707). The settings on record: recombinant human sEH enzymatic activity assay; at 2 µM; stronger effect = higher value.
In the case of `C/C(=N/NC(=O)c1ccc(NC(=O)c2ccc(F)cc2)cc1)c1ccccc1`, the inhibition was -3.4%.
On to `O=C(NCCCN1CCCCC1)c1ccc2c(c1)NC(=O)C(N1CCOCC1)S2` (configuration not stated), for which the inhibition is 10%.
Consider `C=CCNC(=O)c1sc(SC)cc1-c1ccc(Cl)cc1`, for which the inhibition was -13.7%.
For `CC(=O)N(C)c1ccc(NC(=O)C(F)(F)F)cc1` the value was 3.7%.
Next, `NC(=O)N1CCCC1C(=O)Nc1ccc(Cl)c(Cl)c1` (configuration not stated): 6.3%; `CCc1c(C)nc2ncnn2c1N1CCC(C(=O)NCc2ccc3c(c2)OCO3)CC1`: 83.3% (active); `CC(C)(CCl)C(=O)Nc1ccc(Sc2ccc(F)cc2)cc1`: 28.4%.
As for `O=C(/C=C/c1cc2c(cc1Br)OCO2)NCc1ccc(Cl)cc1`, the inhibition was 85.9% (active).
Consider `O=C(CCc1ccc(S(=O)(=O)N2CCOCC2)cc1)Nc1ccc2ccccc2c1`, for which the inhibition is 21.6%.
`Cc1nc(Cl)c2oc3ccccc3c2n1`: the inhibition was 0.8%.
Consider `Cc1cccc(-n2cnc(C(=O)Nc3cccnc3)c2)n1`, for which the inhibition is -6.9%.
`Cc1cccc(NC(=O)c2ccc(OCC(=O)NCc3ccccc3)cc2)c1C`: the inhibition was 3.8%.
Take `COc1ccc2c(c1OC)C(=O)c1ccccc1C2=O`: the inhibition is -2.2%.
`O=C(CN1C(=O)NC(Cc2ccccc2)(Cc2ccccc2)C1=O)NCC1CCCCC1`: the inhibition is -8.9%.
Next, `Cc1c(NC(=O)CCCOc2ccccc2)cccc1[N+](=O)[O-]`: 11.7%; `Cc1cc([N+](=O)[O-])c(NC2CCCCC2)c([N+](=O)[O-])c1`: -4.6%; `Cc1c(Br)c([N+](=O)[O-])nn1C(C)C(=O)Nc1nccs1` (configuration not stated): -4.7%.
Next, `CC(C)C(OC(=O)c1cccs1)C(=O)NC1CCCCC1` (configuration not stated): -8.3%.
With `CCOC(=O)N1CCN(c2c(NCCCN3CCCC(C)C3)c(=O)c2=O)CC1` (configuration not stated), the inhibition was -4.6%.
For `O=C(CNC(=O)OCc1ccccc1)Oc1cc2oc(=O)cc(-c3ccccc3)c2cc1Cl` the value was -5.2%; for `N#Cc1ccsc1NC(=O)CN1CCCCC1`, -1.4%; for `CCOC(=O)C1=C(CN2CCc3ccccc32)NC(=O)NC1c1cc(C)ccc1C` (configuration not stated), -4.9%.
Consider `CSCc1cc(N2CCOCC2)nc(SCc2ccc(Cl)cc2Cl)n1`, for which the inhibition was -22.1%.
Next, `Cc1cc2cc3c(N)[nH]nc3nc2cc1C`: 4.3%; `C/C(=N\NS(=O)(=O)c1cccc([N+](=O)[O-])c1)c1cc2ccccc2o1`: 7.3%.
Regarding `Cc1cc(OC(=O)c2c(Cl)cccc2Cl)nc(C)n1`, the inhibition was -21.2%.
Regarding `COc1ccccc1CSc1nc2ccccc2[nH]1`, the inhibition is -2.6%.
Turning to `Cc1cccc(-n2ncc(C#N)c2-n2cccc2)c1`, the inhibition is 0.9%.
With `COc1ccc(-c2cc(C(=O)n3cnc4ccccc43)c3ccccc3n2)cc1`, the inhibition was -13.6%.
As for `C=CCNc1cnn(-c2ccc(C)cc2)c(=O)c1Cl`, the inhibition was 1.9%.
Regarding `O=C(CN1C(=O)NC2(CCCC2)C1=O)Nc1ccc(F)c(F)c1F`, the inhibition was -1.5%.
As for `Cc1ccc(-n2c(C)cc(/C=C(\C#N)C(=O)NCC3CCCO3)c2C)cc1` (configuration not stated), the inhibition is 10.8%.
On to `N#Cc1cc([N+](=O)[O-])ccc1Oc1cccc(/C=N/NC(=O)c2ccc(Cl)cc2)c1`, for which the inhibition was 18.1%.
In the case of `NC(=O)C1(N2CCCCC2)CCN(C(=S)Nc2ccc(Cl)cc2)CC1`, the inhibition is 0.6%.
For `O=C(CSCc1ccc([N+](=O)[O-])cc1)Nc1cccc(C(=O)Nc2ccccc2C(=O)O)c1` the value was -3.9%.
As to `C=CCOc1c2ccc(C(=O)N(CC)c3ccc(OC)cc3)cc2nn1C`, the inhibition was 10.6%.
With `Cc1nn(-c2ccccn2)c2c1C(c1ccncc1)C1=C(CC(C)(C)CC1=O)N2` (configuration not stated), the inhibition was -0.7%.
Next, `O=C(Cc1cccc2ccccc12)Nc1ccc2oc(-c3ccccc3)nc2c1`: 50%; `CC(C)NC(=O)NC(=O)COC(=O)c1ccc(NC(=O)CC#N)cc1`: -6%; `Cc1cc(Nc2ccccc2)nc(N)n1`: 3%.
For `CCCCNCc1ccc(SC)cc1` the value was 10.8%; for `O=C(Nc1ccc2oc(-c3ccc4ccccc4c3)nc2c1)c1cccs1`, 34.6%.
`CCOC(=O)NCc1ccc2c(c1)OCO2`: the inhibition is 4.7%.
In the case of `Cc1ccc(/C=N/NC(=O)C(NC(=O)c2ccccc2)c2n[nH]c(=O)c3ccccc23)cc1` (configuration not stated), the inhibition was -0.8%.
In the case of `COc1cc(C2C(C(=O)OCCC#N)=C(C)NC3=C2S(=O)(=O)c2ccccc23)cc(OC)c1OC` (configuration not stated), the inhibition is 8.9%.
Take `CS(=O)(=O)N(CC(=O)Nc1ccc(F)cc1F)c1cccc([N+](=O)[O-])c1`: the inhibition is 1.3%.
Regarding `CC(C)NS(=O)(=O)c1ccc(NC(=O)C2CCCCC2)cc1`, the inhibition is -3.1%.
Consider `Cc1ccccc1C(=O)N1CCC(C(=O)Nc2ccc(S(=O)(=O)N(C)C(C)C)cc2)CC1`, for which the inhibition was 83.8% (active).
As for `Cc1[nH]n(-c2ccccc2)c(=O)c1CCOC(=O)c1ccc(C(F)(F)F)cc1`, the inhibition was 7.1%.
For the compound `CNC(=S)NNC(=O)c1sccc1OCc1ccccc1`, the inhibition is -3.9%.
For `O=C(NNC(=O)c1cccnc1)Nc1ccccc1` the value was -21.5%; for `O=C(CSc1ncnc2c1cnn2CCc1ccccc1)Nc1ccc(F)cc1`, 20.5%; for `O=C(CCNS(=O)(=O)c1ccccc1C(F)(F)F)NCc1ccc2c(c1)OCO2`, -4.3%.
As to `CC(C)N(c1ccccc1)c1ncnc(NCCC(=O)O)c1[N+](=O)[O-]`, the inhibition was -1.2%.
Take `Fc1ccccc1COc1ccccc1CNCc1ccncc1`: the inhibition was 5.2%.
`CCCCNC(=O)CSc1nc2ccc(NC(=O)CSc3nnc(COc4ccccc4C)n3C)cc2s1`: the inhibition was 88.5% (active).
`Cc1cccc(NC(=S)Nc2ccc(Br)cc2)c1`: the inhibition was 17.8%.

As usually defined, the inhibition is the drop in the measured response relative to a control, in per cent.

Values taken from PubChem BioAssay AID707 (Columbia University Molecular Screening Center, 2007).
